PubChem BioAssay (EPA / NIEHS)
Inconclusive results are not listed. Activity calls are given as the source filed them. The calls were made as follows, unless noted: active = hit-call score of the fitted dose curve at least 0.9, where 1 is the maximum; inactive = score below 0.9.

Key:
[1] = ATG_TCF_b_cat_CIS: Attagene CIS-FACTORIAL HepG2 Assay for human T-Cell-Factor with beta-catenin (TCF/b-cat) (AID 2282965); settings: HepG2 TCF/beta-catenin cis-reporter transcription, actives raise or lower the signal
Method in brief: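 HepG2 cells transiently transfected with cis-promoter-driven multiplexed reporter units; reporter mRNA measured 24 h after dosing by RT-PCR, FAM labelling, HpaI digestion and capillary electrophoresis. Bidirectional fitting relative to DMSO baseline.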

[2] = ATG_TAL_CIS: Attagene CIS-FACTORIAL HepG2 Assay for human TAL Basal Promoter (AID 2282966); settings: HepG2 Attagene cis-factorial TAL promoter reporter; actives raise or lower the signal;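 also: background control endpoint measuring basal TAL promoter reporter mRNA not a specific factor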
Method in brief: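 In this cell-based multiplex, HepG2 liver cells bearing cis-promoter reporter constructs are dosed for 24 hours. Total RNA is reverse-transcribed and amplified, labelled fragments are sized by capillary electrophoresis, and signal changes are fitted bidirectionally versus DMSO.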

[3] = ATG_TGFb_CIS: Attagene CIS-FACTORIAL HepG2 Assay for human Transforming Growth Factor (TGF) (AID 2282967); settings: HepG2 Attagene CIS TGFb reporter, mRNA transcription; actives raise or lower the signal
Method in brief: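 Cells were dosed for 24 hours, after which total RNA was reverse-transcribed and reporter sequences amplified, labeled and sized by capillary electrophoresis. Activity was fitted in both directions against DMSO.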

[4] = molecular target: Estrogen receptor (Homo sapiens) (UniProt P03372); assay: ATG_ERa_TRANS: Attagene TRANS-FACTORIAL HepG2 Assay for human Estrogen Receptor alpha (ERa) (AID 2282970; active = hit-call score of the fitted dose curve at least 0.9, where 1 is the maximum); settings: HepG2 Attagene TRANS ERa GAL4 reporter, mRNA
Estrogen receptor (Homo sapiens), sequence (P03372 whole entry, looked up, the tested form may be a part): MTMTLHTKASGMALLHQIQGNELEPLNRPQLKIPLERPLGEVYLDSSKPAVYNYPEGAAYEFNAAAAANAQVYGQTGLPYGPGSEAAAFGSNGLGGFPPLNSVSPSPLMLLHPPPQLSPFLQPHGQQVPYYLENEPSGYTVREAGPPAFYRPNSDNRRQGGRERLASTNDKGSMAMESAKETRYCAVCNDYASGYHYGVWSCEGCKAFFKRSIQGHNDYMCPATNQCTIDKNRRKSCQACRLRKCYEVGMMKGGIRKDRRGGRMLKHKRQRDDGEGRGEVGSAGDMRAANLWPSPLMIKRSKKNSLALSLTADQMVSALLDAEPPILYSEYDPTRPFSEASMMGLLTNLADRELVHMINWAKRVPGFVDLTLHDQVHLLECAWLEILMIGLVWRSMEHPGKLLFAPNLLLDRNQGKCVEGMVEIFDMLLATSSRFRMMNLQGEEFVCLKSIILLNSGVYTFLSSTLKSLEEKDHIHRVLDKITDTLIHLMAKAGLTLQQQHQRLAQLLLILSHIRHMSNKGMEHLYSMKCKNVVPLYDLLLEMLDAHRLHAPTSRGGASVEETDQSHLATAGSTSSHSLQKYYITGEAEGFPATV
Method in brief: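 After 24 h of compound treatment, RNA from HepG2 cells bearing transfected GAL4-UAS reporter constructs is converted to cDNA, amplified and fluorescently labelled. Capillary electrophoresis resolves the ERa-linked reporter; DMSO serves as negative control.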

[5] = molecular target: X-box-binding protein 1 (Homo sapiens) (UniProt P17861); assay: ATG_Xbp1_CIS: Attagene CIS-FACTORIAL HepG2 Assay for human X-box Binding Protein 1 (XBP1) (AID 2282972); settings: HepG2 XBP1 cis-element reporter, Attagene multiplex; actives raise or lower the signal
X-box-binding protein 1 (Homo sapiens), sequence (P17861 whole entry, looked up): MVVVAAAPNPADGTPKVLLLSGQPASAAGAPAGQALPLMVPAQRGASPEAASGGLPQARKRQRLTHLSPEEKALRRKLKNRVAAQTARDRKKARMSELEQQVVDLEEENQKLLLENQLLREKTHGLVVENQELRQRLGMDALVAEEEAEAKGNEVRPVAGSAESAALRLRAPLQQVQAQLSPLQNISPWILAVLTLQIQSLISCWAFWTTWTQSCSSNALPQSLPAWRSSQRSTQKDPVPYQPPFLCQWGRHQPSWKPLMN
Method in brief: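 After a 24-hour chemical exposure of HepG2 cells carrying cis-regulated reporters, reporter mRNA levels are assessed. Quantification uses RT-PCR, 6-FAM labelling and capillary electrophoresis. Gain- or loss-of-signal is fitted against DMSO.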

[6] = ATG_GAL4_TRANS: Attagene TRANS-FACTORIAL HepG2 Assay for GAL4 (Internal Marker) (AID 2282976; active = hit-call score of the fitted dose curve at least 0.9, where 1 is the maximum); settings: HepG2 Attagene TRANS GAL4 internal marker reporter
Method in brief: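 RT-PCR/capillary electrophoresis readout of reporter mRNA. HepG2, transient MRTU transfection (GAL4-UAS reporters), 24 h compound exposure. Background-control endpoint, positive direction vs DMSO baseline.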

[7] = ATG_VDRE_CIS: Attagene CIS-FACTORIAL HepG2 Assay for human Vitamin D Receptor Element (VDRE) (AID 2282968); settings: HepG2 VDRE cis-reporter transcription, actives raise or lower the signal
Method in brief: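 Transiently transfected HepG2 cells carrying cis-regulated reporter transcription units were exposed for 24 h. Reporter mRNA was measured by RT-PCR with fluorescent labelling and capillary electrophoresis, and fitted in both directions against DMSO.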

[8] = ATG_M_19_TRANS: Attagene TRANS-FACTORIAL HepG2 Assay for M19 Transcription Factor (Internal Marker) (AID 2282974; active = hit-call score of the fitted dose curve at least 0.9, where 1 is the maximum); settings: HepG2 Attagene TRANS-FACTORIAL M19 internal marker reporter
Method in brief: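 HepG2 transiently transfected with GAL4-UAS multiplex reporter constructs, exposed 24 h; reporter RNA quantified by RT-PCR, 6-FAM labeling, HpaI digestion and capillary electrophoresis; internal background marker fitted upward versus DMSO.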

Measured: AC50

CC(C)OC(=O)COc1ccc(Cl)cc1Cl
not listed: [7] | [8]
inactive: all other assays above

FC(F)(F)C(F)(F)C(F)(F)C(F)(F)C(F)(F)C(F)(F)CC[Si](Cl)(Cl)Cl
not listed: [4] | [8]
inactive: all other assays above

FC(F)(F)C(F)(F)C(F)(F)CC1CO1 (centres undefined)
not listed: [4] | [8]
inactive: all other assays above

C[C@]12CC[C@H]3C(=CCc4cc(O)ccc43)[C@@H]1CCC2=O
not listed: [4] | [5]
inactive: all other assays above

CC1CCCCC1
inactive: [1] | [2] | [3] | [7] | [6]

CC(=O)c1ccccc1N
not listed: [4] | [8]
inactive: all other assays above

CCCCCCCCCc1ccc(OCCO)cc1
inactive: [2] | [3] | [7] | [8]
active: [1] 21.5 µM

Brc1ccccn1
not listed: [4] | [5]
inactive: all other assays above

COc1ccccc1C=O
not listed: [4] | [5]
inactive: all other assays above

NC(=O)C(F)(F)C(F)(F)C(F)(F)C(F)F
inactive: [1] | [2] | [3] | [7] | [6]

CC(=O)CCC(C)C
not listed: [6] | [7]
inactive: all other assays above

CC(C)OC=O
not listed: [4] | [5]
inactive: all other assays above

CCC(=O)OC(C)c1ccccc1 (centres undefined)
not listed: [4] | [5]
inactive: all other assays above

CC(C)Nc1ccc(NC(C)C)c2c1C(=O)c1ccccc1C2=O
active: [7] 0.417 µM
not listed: [4] | [8]
inactive: all other assays above

CC(C)=CCCC(C)O (centres undefined)
not listed: [4] | [8]
inactive: all other assays above

O=C(c1ccccc1)c1ccc(O)cc1O
inactive: [1] | [2] | [3] | [8] | [6]

CC(C)(C)c1cc(CCC(=O)NCCCCCCNC(=O)CCc2cc(C(C)(C)C)c(O)c(C(C)(C)C)c2)cc(C(C)(C)C)c1O
active: [7] 0.811 µM
inactive: [1] | [2] | [3] | [6]

CCC/C=C/CO
not listed: [4]
inactive: all other assays above

CCCC(=O)OCC(COC(=O)CCC)OC(=O)CCC
active: [1] 64 µM
not listed: [4] | [8]
inactive: all other assays above

CCOCN(C(=O)CS(=O)(=O)O)c1c(C)cccc1CC
not listed: [4] | [8]
inactive: all other assays above

O=C1c2c(O)ccc(Nc3ccc(CCO)cc3)c2C(=O)c2c([N+](=O)[O-])ccc(O)c21
inactive: [1] | [2] | [3] | [4]

CCOC(OCC)OCC
not listed: [4] | [8]
inactive: all other assays above

OCCCc1cccnc1
inactive: [1] | [2] | [3] | [7] | [6]

CCN=C1C=CC(=C(c2ccc(N(CC)CC)cc2)c2ccc(N(CC)CC)cc2)c2ccccc21
active: [1] 0.885 µM | [7] 1.15 µM | [5] 1.86 µM
not listed: [4]
inactive: all other assays above

CCN(CC)c1ccc(C=O)c(O)c1
active: [7] 32.5 µM
not listed: [4] | [8]
inactive: all other assays above

CSc1ccc(O)cc1C
not listed: [4]
inactive: all other assays above

O=S(=O)(OCC(F)(F)F)C(F)(F)C(F)(F)C(F)(F)C(F)(F)F
active: [1] 104 µM | [2] 150 µM
not listed: [4]
inactive: all other assays above

CCOC(=O)C1CC(=O)C(=C(O)C2CC2)C(=O)C1 (centres undefined)
inactive: [1] | [2] | [3] | [7] | [6]

O=S(=O)(O)c1ccc(Cl)cc1
not listed: [4] | [8]
inactive: all other assays above
